Screening results as filed in PubChem.
CYP2C9 act = CYP2C9 (human) activation | recombinant CYP2C9, luciferin-H conversion, luminescence; stronger effect = higher value; factor 1 = untreated enzyme, 0 = blocked | P11712 | 96,000 tested, 1.4% active | activation factor at 5 µM;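 active = activation factor of 2 or more for CYP2C9 at a 5 µM dose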
CYP2C19 activ = cytochrome P450 2C19 (human) activation | AID 1025 | P33261 | 96,000 tested, under 10 active | activation factor at 5 µM | recombinant CYP2C19, luciferin-H EGE luminescence; stronger effect = higher value; 0 = fully inhibited enzyme, 1 = untreated enzyme;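 active = activation factor of at least 2 at 5 µM in the primary screen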
EphB4 ephrin blk = antagonists of human EphB4-ephrin-B2 interaction. 97,000 tested, 0.15% active. EphB4 LBD / TNYL-RAW-Alexa532 peptide, fluorescence polarization. AID 720. inhibition, % at 7 µM;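 active = inhibition above the screen-wide mean inhibition plus 3 SD, cut at about 15% in these data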
Target sequence (P54760 whole entry, looked up, the tested form may be a part): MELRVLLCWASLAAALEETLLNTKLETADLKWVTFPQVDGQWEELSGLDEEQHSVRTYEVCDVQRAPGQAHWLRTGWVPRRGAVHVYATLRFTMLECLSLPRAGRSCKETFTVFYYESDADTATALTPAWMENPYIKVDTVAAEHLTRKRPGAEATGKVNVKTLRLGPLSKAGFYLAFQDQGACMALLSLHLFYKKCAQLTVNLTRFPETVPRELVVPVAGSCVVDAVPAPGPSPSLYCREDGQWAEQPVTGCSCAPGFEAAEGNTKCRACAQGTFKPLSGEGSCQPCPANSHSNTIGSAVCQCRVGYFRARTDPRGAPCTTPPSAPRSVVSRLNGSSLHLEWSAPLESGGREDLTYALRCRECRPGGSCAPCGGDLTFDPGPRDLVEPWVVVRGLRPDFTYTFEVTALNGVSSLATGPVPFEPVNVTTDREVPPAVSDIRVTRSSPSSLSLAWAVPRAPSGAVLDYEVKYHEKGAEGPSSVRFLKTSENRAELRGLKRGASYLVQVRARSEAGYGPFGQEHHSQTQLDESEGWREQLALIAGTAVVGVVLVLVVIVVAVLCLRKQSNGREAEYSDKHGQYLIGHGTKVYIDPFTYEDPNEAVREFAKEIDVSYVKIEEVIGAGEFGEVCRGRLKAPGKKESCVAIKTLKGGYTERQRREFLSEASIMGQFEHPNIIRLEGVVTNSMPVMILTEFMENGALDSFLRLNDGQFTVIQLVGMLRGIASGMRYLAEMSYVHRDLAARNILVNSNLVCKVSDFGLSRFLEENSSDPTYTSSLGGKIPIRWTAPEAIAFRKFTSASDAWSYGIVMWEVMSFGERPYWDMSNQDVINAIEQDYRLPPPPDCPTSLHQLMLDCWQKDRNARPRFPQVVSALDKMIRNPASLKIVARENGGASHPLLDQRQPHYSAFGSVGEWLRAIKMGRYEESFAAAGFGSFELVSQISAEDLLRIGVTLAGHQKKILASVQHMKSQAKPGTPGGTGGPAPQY
CYP2C19 inh = human CYP2C19 inhibition | P33261 | CYP2C19 Supersomes, luciferin-H EGE luminescence, 30 min | inhibition, % at 5 µM | 96,000 tested, 21% active | AID 778;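 active = CYP2C19 inhibition above a set limit at 5 µM in the primary screen, cut at about 50% in these data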
CYP2C9 inh = blocks human cytochrome P450 2C9; P11712; 96,000 tested, 20% active; inhibition, % at 5 µM; AID 777; CYP2C9 Supersomes, luciferin-H conversion, luminescence;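 active = blocking of liver enzyme CYP2C9 beyond about 50% at 5 µM, limit read from the data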
Large screens that a line does not name were inactive. An excerpt weighted towards active compounds, which were near 27% of everything screened.

CCCCNC(=O)c1onc(CSc2ccccc2CC)c1C(=O)O	CYP2C9 inh 71.6
O=C(c1ccccc1)N1CCCCC(S(=O)(=O)c2ccc3ccccc3c2)C1=O (stereo unspecified)	CYP2C19 inh 53.5
C/C(=C(\C#N)C(=O)NCc1ccccc1)N(C)C	none
O=C(NCc1cccnc1)C1CCCCN1S(=O)(=O)c1ccc(F)cc1 (stereo unspecified)	CYP2C19 inh 80
Cc1sc2ncnc(SCC#N)c2c1C	none (no result: EphB4 ephrin blk)
Cc1cccc(CN2CCCC(C(=O)N3CCc4ccccc4C3)C2)c1 (stereo unspecified)	CYP2C19 inh 64
CCc1[nH]nc2c1C(c1cccc(OC(=O)N3CCOCC3)c1)C(C#N)=C(N)O2 (stereo unspecified)	CYP2C19 inh 70.3
CCNC(=S)N(Cc1ccc2c(c1)OCO2)C1CC(=O)N(c2ccc(F)cc2)C1=O (stereo unspecified)	CYP2C19 inh 94, CYP2C9 inh 71
CCCC1C2CN(C(C)C)CC=C2C(C#N)=C(N)C1(C#N)C#N (stereo unspecified)	none
Cc1ccc(SCC(=O)NCCN2C(=O)CSC2=O)cc1C	CYP2C19 inh 97.0
CCc1ccc(NC(=O)COC(=O)CN2C(=O)COc3ccccc32)cc1	none
O=C(Nc1cc(Cl)ccc1O)c1snnc1-c1ccccc1	CYP2C19 inh 52, CYP2C9 inh 83
CC1CN(C(=O)CSc2nc(-c3ccc(F)cc3)cs2)CC(C)O1 (stereo unspecified)	CYP2C19 inh 79
CCCCNC(=O)c1onc(CSc2cc(C)ccc2C)c1C(=O)O	CYP2C9 inh 77.8
Cc1sc2nc(SCC(=O)OC(C)C)n(C)c(=O)c2c1C	none
CCCC(=O)c1ccc2c(c1)OCCO2	none
CSc1cccc(NC(=O)/C=C/c2ccccc2)c1	CYP2C19 inh 55
CCCCCn1c(SCCN2CCOCC2)nc2c1c(=O)[nH]c(=O)n2C	none
CCOC1(NC(=O)c2ccccc2)C(C)=CC(=O)C=C1C	none
O=C(NCc1ccc2c(c1)OCO2)c1ccc(COc2cc(Cl)ccc2Cl)o1	CYP2C19 inh 56.6, CYP2C9 inh 94.4
CCOC(=O)C1=C(N)Oc2ccc3ccccc3c2C1c1cccnc1 (stereo unspecified)	none (no result: CYP2C9 act, CYP2C19 activ, CYP2C19 inh, CYP2C9 inh)
CCOC(=O)CN1C(=O)C(O)(c2c(C)[nH]c3ccccc23)c2ccccc21 (stereo unspecified)	CYP2C19 inh 99, CYP2C9 inh 94
Cc1c(C#N)c(N=CN(C)C)c(C(=O)c2ccc(Br)cc2)n1-c1ccc(Cl)cc1	none
COc1cccc2c1C(=O)O/C2=C/c1ccc2c(c1)OCO2	CYP2C19 inh 62, CYP2C9 inh 55
Cc1nc2ccccc2n1CCc1nc2c3ccccc3nc(SCC(=O)NCc3ccco3)n2n1	CYP2C9 inh 72
CCc1cccc2c(SC(C)C(=O)NCC3CCCO3)nc(-c3ccccc3)nc12 (stereo unspecified)	CYP2C9 inh 61
O=C(CSc1nc(-c2ccc(F)cc2)cs1)N1CCOCC1	CYP2C9 act 2.1, CYP2C19 inh 69
COc1ccc(CC(=O)NCc2ccco2)cc1OC	none
CC(=O)Nc1ccc(OCC(O)Cn2nc(C)nc2C)cc1 (stereo unspecified)	none
Cc1ccc(CNC(=O)C2CCN(S(=O)(=O)c3cnc[nH]3)CC2)cc1	CYP2C9 inh 89.7
COC(=O)c1ccsc1NC(=O)CN1CCN(Cc2ccc3c(c2)OCO3)CC1	CYP2C9 inh 56
COc1ccc(OC)c(C2C(C(=O)c3cccs3)=C(O)C(=O)N2c2cc(C)on2)c1 (stereo unspecified)	none
Cc1sc(NC(=O)c2ccccc2)c(C(=O)NC(C)C)c1C	CYP2C9 inh 53
COc1ccccc1Nc1nnc(SCC(=O)c2cc(C)n(CC3CCCO3)c2C)s1 (stereo unspecified)	none
Cc1cccc(NC(=O)CSc2nnc(-c3ccccc3Br)o2)c1C	none
COc1cc(NC(=O)c2ccccc2)c(OC)cc1NC(=O)CN1CCN(c2ccccn2)CC1	none
CCCCC(CC)COC1(c2ccccc2)OC(=O)c2ccccc21 (stereo unspecified)	none
CC(C)OC(=O)c1ccc(Cn2nnc3ccccc3c2=O)cc1	none
C=CCn1c(N)c(C(=O)OCC)sc1=S	none
COc1ccc(OCC(=O)NC(=S)N2CCCc3ccccc32)cc1	CYP2C19 inh 64
CCCC(=O)Nc1ccc2c(c1)nc(CCNC(=O)c1ccccc1)n2C	none
O=C(CSc1ncnc2c1oc1ccccc12)Nc1cccc(C(F)(F)F)c1	none
Cc1ccc(C(=O)N2CCCC2)cc1Br	none
Cc1cccc(C(C)C)c1-n1nnnc1-c1ccccc1	CYP2C19 inh 70, CYP2C9 inh 82
CC1(C)Cc2c(sc3nc(SCC(=O)NCc4ccco4)n(-c4ccccc4)c(=O)c23)CS1	CYP2C9 inh 54
CCOCCCNC(=O)CN1C(=O)CSc2cc(S(=O)(=O)N3CCCCCC3)ccc21	none
